NLRP3 yeast inh = blocks the NALP3 inflammasome reconstituted in yeast | inhibition, % at 10 µM | Yeast reconstituted NLRP3/ASC/caspase-1, beta-gal luminescence, 24 h | 330,000 tested, 0.39% active;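 active = inhibition of 50% or more; inactive = inhibition below 50%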
PolyA inh = blocks polyadenylation in yeast reporter cells. S. cerevisiae SKY197-pL101 polyadenylation reporter, beta-gal luminescence; efflux-impaired pdr1/pdr3 knockout yeast; score 100 = 6 SD above DMSO. activity score, % at 12 µM. 300,000 tested, 0.02% active. AID 1875;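 active = lowest replicate activity score at least 50, where 100 means six control SD above control mean; inconclusive = lowest score under 50 but half or more replicates reach 50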;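 note: yeast exposed to compound for 9 h at 30 °C; higher score means more reporter readthrough which indicates perturbed polyadenylation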
NALP1 inh = inhibitors of NALP1 inflammasome in yeast | S. cerevisiae NALP1/ASC/caspase-1 growth, X-gal OD620, 72 h | inhibition, % at 10 µM | 280,000 tested, 0.61% active; in the data active = inhibition mostly above about 24%, no sharp cut-off; inactive = mostly below about 32%
ZTA counter = blocks Epstein-Barr virus ZTA, an EBNA-1 counter-screen | P03206 | ZTA-DNA binding, fluorescence polarization | inhibition, % at 11 µM | 320,000 tested, 0.15% active | AID 2234; in the data active = inhibition above about 33%
Target sequence (P03206 whole entry, looked up): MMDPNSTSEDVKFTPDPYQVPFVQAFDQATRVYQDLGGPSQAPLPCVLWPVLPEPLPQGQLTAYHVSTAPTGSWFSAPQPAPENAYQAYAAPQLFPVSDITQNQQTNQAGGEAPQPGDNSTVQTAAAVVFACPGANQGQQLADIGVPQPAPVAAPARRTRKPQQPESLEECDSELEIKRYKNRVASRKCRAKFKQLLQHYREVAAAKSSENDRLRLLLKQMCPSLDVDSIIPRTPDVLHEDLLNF
EBNA-1 inh = blocks EBNA-1 binding to DNA; 300,000 tested, 0.34% active; inhibition, % at 14.8 µM; EBNA-1 DNA binding, fluorescence polarization; AID 1950; in the data active = inhibition above about 28%
dFosB act-1 = mouse delta FosB homodimer activation | P13346 | 340,000 tested, 0.99% active | purified delta FosB, TAMRA-CDK5 oligo fluorescence polarization; percent of positive-control signal above neutral wells | activation, % at 25 µM;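 active = mean activation above about 17%, with every replicate also reaching it, limit read from the data, passing the limit was not always enough; inconclusive = only one of the two conditions met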
Target sequence (P13346 whole entry, looked up): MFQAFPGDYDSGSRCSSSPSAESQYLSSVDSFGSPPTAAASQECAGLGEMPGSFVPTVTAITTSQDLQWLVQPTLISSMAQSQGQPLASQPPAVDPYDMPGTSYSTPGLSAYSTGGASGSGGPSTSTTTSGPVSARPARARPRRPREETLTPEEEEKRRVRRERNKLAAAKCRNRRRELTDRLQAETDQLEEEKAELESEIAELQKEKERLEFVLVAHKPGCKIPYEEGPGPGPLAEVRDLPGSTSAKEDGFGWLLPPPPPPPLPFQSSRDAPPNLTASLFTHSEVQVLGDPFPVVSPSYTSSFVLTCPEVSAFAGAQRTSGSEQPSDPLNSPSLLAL
dFosB act-2 = delta FosB (mouse) homodimer activation; shares compounds with dFosB act-1; purified delta FosB, TAMRA-CDK5 oligo fluorescence polarization; normalised: neutral wells 0, positive control 100; activation, % at 24.9 µM; 2,400 tested, under 10 active; AID 588690;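 active = highest replicate activation at or above 34% and every replicate reaching that threshold; inconclusive = meets only one of the two criteria; inactive = meets neither criterion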;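 note: higher polarization means more probe DNA bound by delta FosB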
Of the large screens only hits and unclear results are named; the others gave an inactive call (follow-up assays come after a bar, where shown). Sampled rows, rich in hits. Any-hit rate of the full collection: about 2.2%.

O=C(CN(Cc1ccco1)C(=O)CCC(=O)Nc1ccccn1)NCc1ccccc1	none
Cc1ccc(C)c(OCCNc2ncccc2[N+](=O)[O-])c1	none
CCOc1ccc(Nc2nc(N)c([N+](=O)[O-])c(NCc3ccccc3)n2)cc1	dFosB act-1 inconclusive
Cc1nc2ccc(NC(=O)c3cc(S(=O)(=O)N4CCOCC4)ccc3C)cc2s1	none
COc1ccc(/C=C/C(=O)Nc2ccc(-n3nncc3-c3ccc(OC)c(OC)c3)cc2)cc1OC	dFosB act-1 46 | dFosB act-2 inactive
O=c1c2ccccc2[nH]c(=S)n1Cc1ccc2c(c1)OCO2	dFosB act-1 21 | dFosB act-2 inactive
C=CCNC(=S)NNC(=O)c1cccc(Br)c1	none
O=C1c2ccccc2CCCC12N=NCC2c1cccc2ccccc12 (configuration not stated)	none
CCc1ccc(NC(=O)Cn2nnc(C(=O)NCCc3ccc(OC)c(OC)c3)c2N)cc1	dFosB act-1 83 | dFosB act-2 inactive
O=C(CNC(=O)c1ccco1)OCc1ccccc1F	none (no result: PolyA inh, NALP1 inh, ZTA counter, EBNA-1 inh)
O=C(Cn1nnc(-c2ccccc2Cl)n1)N/N=C/c1ccc2c(c1)OCO2	dFosB act-1 23.6 | dFosB act-2 inactive
Cc1cc(C)nc(NCc2ccc(Cl)cc2)n1	none
CCOc1ccc(NC(=O)/C=C/c2ccc(OC)cc2)c([N+](=O)[O-])c1	none
CCOc1ccc(NC(=S)NC(=O)/C=C/c2ccc(C)cc2)c([N+](=O)[O-])c1	dFosB act-1 39 | dFosB act-2 inactive
CCCCn1c(SCC(=O)c2ccc(OC)c(OC)c2)nc2cc(S(N)(=O)=O)ccc21	dFosB act-1 23 | dFosB act-2 inactive
C=CCN(c1ccccc1OC)S(=O)(=O)c1cccc(C(=O)NCC(c2ccc(OC)cc2)N2CCCC2)c1 (configuration not stated)	dFosB act-1 27 (no result: NLRP3 yeast inh, PolyA inh, NALP1 inh, ZTA counter, EBNA-1 inh) | dFosB act-2 inactive
CC(=O)Nc1ccc(NC(=O)C2CCCN(c3nnc(-n4cccc4)s3)C2)cc1 (configuration not stated)	dFosB act-1 31 | dFosB act-2 inactive
CN(C)S(=O)(=O)c1ccc(NC(=O)CCCNC(=O)c2ccc(Cl)cc2)cc1	none
CC(C)(C)c1ccc(NC(=O)CSc2n[nH]c(=O)n2C2CC2)cc1	none (no result: PolyA inh, NALP1 inh, ZTA counter, EBNA-1 inh)
C/C(=N\NC(=O)Cc1ccc(Cl)cc1)c1ccccc1O	none
O=C(Nc1ccnn1C1CCNCC1)c1ccc2c(c1)OCO2	none (no result: NLRP3 yeast inh, PolyA inh, NALP1 inh, ZTA counter, EBNA-1 inh)
O=C(CCCl)Nc1nnc(SCC(=O)NC2CCCC2)s1	dFosB act-1 20 | dFosB act-2 inactive
CC1CN(C2=Nc3cccc4cccc2c34)CC(C)O1 (configuration not stated)	none
COc1ccc(/C=N/NC(=O)c2cc(-c3ccccc3)nc3ccccc23)c(OC)c1	dFosB act-1 23 | dFosB act-2 inactive
O=S(=O)(c1ccc(N2CCN(c3ccc(F)cc3)CC2)cc1)N1CCCC1	none
Cc1cccc(CSc2nc3ccncc3n2CC(=O)Nc2cc(C)cc(C)c2)c1	dFosB act-1 33 | dFosB act-2 inactive
CCOc1ccc(CCNC(=O)c2nnn(CC(=O)Nc3ccc(OC)cc3)c2N)cc1OCC	none
CC(C)COc1ccc(-c2nn(-c3ccccc3)cc2C(=O)Nc2nccs2)cc1	dFosB act-1 39 | dFosB act-2 inactive
CCN(CC(=O)Nc1ccc(NC(C)=O)cc1)C(=O)CCN1C(=O)C2CC=CCC2C1=O (configuration not stated)	none (no result: PolyA inh, NALP1 inh, ZTA counter, EBNA-1 inh)
CCOc1ccc(NC(=O)CCc2nnc3ccc(N4CCC5(CC4)OCCO5)nn23)cc1	none
C=CCn1c(COc2ccccc2F)nnc1SCC(=O)Nc1cc(C)on1	dFosB act-1 18.4 | dFosB act-2 inconclusive
COCC(=O)Nc1ccc2c(c1)OCC(=O)N2Cc1ccccc1F	none
CC(NC(=O)COC(=O)CNS(=O)(=O)/C=C/c1ccccc1)c1ccccc1 (configuration not stated)	none (no result: PolyA inh, NALP1 inh, EBNA-1 inh)
CSc1nc2ccccc2n1CC(=O)Nc1ccc(C)c(C)c1	none
CCOc1ccc(-n2c([S-])c(C(=O)Nc3ccc(S(=O)(=O)N4CCOCC4)cc3)[n+]3cc(C(N)=O)ccc23)cc1	dFosB act-1 20 | dFosB act-2 inactive
CN(C)CCCNS(=O)(=O)c1cc(Cl)c(Cl)cc1Cl	none
COc1ccc(/C=C/C(=O)Nc2ccccc2)cc1OC	none
COC(=O)/C=C1\C(=O)N(c2nc3ccc(OC)cc3s2)C(=S)N1c1ccc(F)cc1	none (no result: dFosB act-1)
CCOC(=O)N1CCN(C(=O)c2ccc3oc(CCCc4ccccc4)nc3c2)CC1	none
CC(=O)c1sc(NC(=O)c2ccc(F)c(F)c2)nc1C	dFosB act-1 28 | dFosB act-2 inactive
C=CCOc1ccc(C=CC(=O)c2c(O)c(OC)c(OC)c(OC)c2OC)cc1	none (no result: NLRP3 yeast inh, PolyA inh, NALP1 inh, ZTA counter, EBNA-1 inh)
CN(C)c1ccc(N2C(=NC(=O)c3ccccc3)SC3CS(=O)(=O)CC32)cc1 (configuration not stated)	none
COc1ccc(/C=N/NC(=O)c2[nH]nc3c2CCc2ccccc2-3)cc1OC	dFosB act-1 88.1 | dFosB act-2 inactive
Cc1ccc(-n2nnc3c(=O)n(CC(=O)NCc4ccccc4)cnc32)cc1	dFosB act-1 27 | dFosB act-2 inactive
Cc1nn(C)c(C)c1S(=O)(=O)NCCc1ccc(Cl)cc1	none
CCN(CC)CCNC(=O)CCc1c(C)nc2c(c(C)nn2-c2ccc(C)c(C)c2)c1C	dFosB act-1 19.6 (no result: ZTA counter, EBNA-1 inh) | dFosB act-2 inactive
Cc1ccccc1-n1nnnc1SCC(=O)c1c(N)n(C)c(=O)n(C)c1=O	dFosB act-1 23.1 | dFosB act-2 inactive
O=C(COC(=O)CNS(=O)(=O)/C=C/c1ccccc1)Nc1cccc2ccccc12	dFosB act-1 27 | dFosB act-2 inactive
CC1(C)CC(=O)C2=C(C1)OC1=C(C(=O)CC(C)(C)C1)C2c1ccc(O)c([N+](=O)[O-])c1	none
Cc1nn(-c2ccc(F)cc2)c(Cl)c1/C=N/NC(=O)c1ccc(O)cc1	none
COc1ccc(C(=O)Nc2nnc(Cc3ccc(OC)c(OC)c3)s2)cc1	none
CCN(C(=O)COC(=O)c1ccc2ccccc2c1)c1c(N)n(Cc2ccccc2)c(=O)[nH]c1=O	dFosB act-1 38.4 (no result: PolyA inh, NALP1 inh, EBNA-1 inh) | dFosB act-2 inactive
Cc1cc2nc(C)n(CCCNC(=O)Nc3cccc4ccccc34)c2cc1C	dFosB act-1 53 | dFosB act-2 inactive

Compound activity from PubChem BioAssay.
